# Measurements published in PubChem BioAssay (NCI).
# Compounds without any hit were thinned out: in the full panel of roughly 83,000, 20% have a hit.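 Method: cells in 96-well plates; compound added at one concentration; 48 h incubation; percent growth measured; values under 10 scored active.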 Unmarked numbers belong to inactive results. Activity calls are given as the source filed them.
# Assays:
# Assay in all cases: NCI-60 one-dose screen, 48 h (100 = growth as untreated, 0 = no growth, -100 = all killed)
# Details in all cases: 10 µM
# RPMI-8226 leukemia = test system: RPMI-8226 leukemia
# OVCAR-8 ovarian = test system: OVCAR-8 ovarian
# OVCAR-5 ovarian = test system: OVCAR-5 ovarian
# OVCAR-4 ovarian = test system: OVCAR-4 ovarian
# SK-OV-3 ovarian = test system: SK-OV-3 ovarian
# IGROV1 ovarian = test system: IGROV1 ovarian
# OVCAR-3 ovarian = test system: OVCAR-3 ovarian
# HS 578T breast = test system: HS 578T breast
# NCI/ADR-RES ovarian = test system: NCI/ADR-RES ovarian
# T-47D breast = test system: T-47D breast
# BT-549 breast = test system: BT-549 breast
# MDA-MB-435 melanoma = test system: MDA-MB-435 melanoma
# SW-620 colon = test system: SW-620 colon
# MCF7 breast = test system: MCF7 breast
# HCT-116 colon = test system: HCT-116 colon
# HCC-2998 colon = test system: HCC-2998 colon
# KM12 colon = test system: KM12 colon
SMILES,growth (RPMI-8226 leukemia),growth (OVCAR-8 ovarian),growth (OVCAR-5 ovarian),growth (OVCAR-4 ovarian),growth (SK-OV-3 ovarian),growth (IGROV1 ovarian),growth (OVCAR-3 ovarian),growth (HS 578T breast),growth (NCI/ADR-RES ovarian),growth (T-47D breast),growth (BT-549 breast),growth (MDA-MB-435 melanoma),growth (SW-620 colon),growth (MCF7 breast),growth (HCT-116 colon),growth (HCC-2998 colon),growth (KM12 colon)
CCOC(=O)c1ccc(NC(=O)Nc2ncc(Cl)cc2Cl)cc1,94.5%,97.7%,101%,104%,100%,115%,150%,132%,101%,73.4%,106%,90.8%,102%,97.8%,83.9%,96.2%,102%
O=C(Nc1cccc(-n2cc(-c3ccncc3)c(-c3ccc(O)c(Cl)c3)n2)c1)Nc1cccc(C(F)(F)F)c1,-29.4% (active),-49.9% (active),38.1%,2.73% (active),4.94% (active),-1.92% (active),-6.21% (active),-4.27% (active),11.4%,-23.6% (active),13.3%,-35.3% (active),13.2%,-6.1% (active),5.24% (active),20.4%,-14.7% (active)
CC(C)=CCc1cc(O)cc2c1OC(C=C(C)C)C1=C2C(=O)C2=C(NCCS2(=O)=O)C1=O (stereo unspecified),63.9%,3.18% (active),41.3%,1.98% (active),4.28% (active),-22.3% (active),-9.92% (active),11.2%,87.7%,-10% (active),18.3%,-56.4% (active),4.68% (active),-54.5% (active),-15.4% (active),-12.6% (active),43.3%
COc1cc(-c2nc(Nc3nc4ccccc4s3)[nH]c(=O)c2C#N)cc(OC)c1O,89.9%,99%,109%,109%,108%,128%,104%,107%,111%,102%,98.1%,120%,110%,95.7%,94.7%,104%,114%
N#CCCN(NC(=O)OCc1ccccc1)C(=O)OCc1ccccc1,110%,99%,108%,111%,122%,118%,118%,103%,105%,109%,109%,105%,102%,107%,95.4%,106%,109%
COc1ccc(Oc2nc(NC3CCCC3)nc(Sc3ccc(OC)cc3)n2)cc1,63.7%,65.4%,91.1%,74.3%,82.8%,64.9%,77.1%,83.8%,66.2%,55.9%,91.9%,89%,87.9%,69.3%,45.1%,98.8%,83.9%
CN1c2ccccc2[C@]2(Cc3ccccc3)Cc3ccccc3N[C@H]12,98.9%,106%,93.8%,91%,122%,88.8%,120%,110%,107%,109%,122%,117%,101%,94.1%,91.8%,103%,104%
COc1ccc2c(c1)C(=O)c1c-2c(=O)n(CCCN(C)C)c2cc(OC)c(OC)cc12,66.6%,62.1%,130%,74.4%,69.9%,67.2%,94.9%,119%,58.7%,81.2%,86.1%,80.9%,56.8%,28.4%,53.1%,82.8%,69.5%
Nc1c(C(=O)Nc2cccc3ccccc23)sc2nc3c(cc12)C(=O)CCC3,15.7%,21%,40.3%,47.7%,5.64% (active),23.7%,-26.7% (active),14.2%,2.15% (active),47.5%,57%,-37.3% (active),21.3%,13.6%,17.5%,11.9%,25.9%
Cc1ccc(N=Nc2c(N)nc(N)[nH]c2=O)cc1C,97.8%,104%,105%,105%,99.2%,92.6%,110%,108%,103%,96%,98.5%,95.1%,102%,94.4%,96.8%,113%,111%
O=C(Nc1ccc(CN2CCc3nc4cc(O)c(O)cc4cc32)cc1)c1ccc(Cl)c(Cl)c1,103%,106%,106%,117%,106%,102%,104%,102%,106%,88.6%,101%,100%,97.2%,93.7%,100%,112%,99.9%
COc1cc(-c2cc(-c3cc4c([nH]c5ccccc54)c(-c4cc(OC)c(OC)c(OC)c4)n3)cc(-c3ccccc3)n2)cc(OC)c1OC,46%,70.2%,88.6%,58.6%,90.7%,74.6%,72.3%,52.5%,42%,43.3%,66.6%,-1.18% (active),41.4%,44%,57%,72.8%,60%
CCCCCCCCCCCCCC[n+]1ccc(C(N)=O)cc1,-41.2% (active),1.18% (active),-4.86% (active),32.4%,34.3%,110%,-27.1% (active),-14.5% (active),96.1%,46.9%,-50.9% (active),8.53% (active),7.11% (active),22.8%,6.07% (active),6.43% (active),-87.2% (active)
COc1ccc2c(c1)O/C(=C\c1ccc([N+](=O)[O-])s1)C2=O,1.62% (active),0.767% (active),61.4%,-32.2% (active),60.2%,-29.4% (active),-30.5% (active),18.3%,54.5%,16%,7.31% (active),51.7%,-56.3% (active),21.4%,-23.4% (active),11.9%,5.98% (active)
COc1cc(NC(=O)c2sc3nc4c(cc3c2N)C(O)CCC4)cc(OC)c1 (stereo unspecified),88.2%,97.5%,100%,96.6%,97.4%,85.7%,95.3%,106%,87.3%,90.8%,100%,8.37% (active),66.1%,50.7%,84.2%,78.9%,69.5%
Cc1ccc(NC(=O)Nc2nc3ccccc3s2)cc1NC(=O)Nc1nc2ccccc2s1,42.8%,50.4%,104%,82.3%,95.8%,53.6%,96.2%,77.3%,91.7%,80.6%,104%,97.1%,102%,64.6%,84.9%,93.4%,88.2%
O=C(Nc1cccc(-n2cc(-c3ccncc3)c(-c3cc(O)cc(Cl)c3)n2)c1)c1cc(C(F)(F)F)cc(C(F)(F)F)c1,32.1%,39.6%,70.7%,59.6%,68.8%,73%,15.2%,65.9%,46.9%,26.3%,73.4%,45.6%,61%,23%,24.5%,28.9%,21.2%
COc1ccc(S(=O)(=O)Nc2c(/C=C\c3cc(OC)c(OC)c(OC)c3)ccc(OC)c2O)cc1,7.59% (active),-0.813% (active),29.5%,53%,18.5%,33.2%,-8.9% (active),-8.12% (active),-2.42% (active),82.2%,40.6%,-39.4% (active),23.4%,10.9%,-6.66% (active),13.3%,-4.97% (active)
